Experimental data: PubChem BioAssay AID588590 (National Center for Advancing Translational Sciences (NCATS), 2011)
The whole screen tested about 390,000 compounds, of which about 4,000 (1%) were called active. Roughly 7% stayed inconclusive and do not appear here. Calls follow the shape of the dose curve; as a rule, active = well fitted inhibition curve with a large enough effect; inconclusive = small, poorly fitted or top-dose-only effect, or another doubt; inactive = no such curve, though single readings can be large or run the other way. What follows is part of a selection rich in actives, with near analogues and random picks from the rest.

The molecules below were run against DNA polymerase iota (Homo sapiens) (UniProt Q9UNA4) (assay: qHTS for Inhibitors of Polymerase Iota). Settings: Pol iota fluorescent replication assay, 10 min; series mostly up to 115 µM; activity, negative = inhibition: at the top concentration.
Method in brief: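 Pol iota at 10 nM preincubated 15 min with compounds at room temperature; reaction started with fluorescent substrate, 50 nM final. Fluorescence read kinetically at 0 and 10 min; buffer-only wells as negative control.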
Potency is read from the fitted curve at half-maximal effect.

Sequence of DNA polymerase iota (Homo sapiens) (Q9UNA4 whole entry, looked up): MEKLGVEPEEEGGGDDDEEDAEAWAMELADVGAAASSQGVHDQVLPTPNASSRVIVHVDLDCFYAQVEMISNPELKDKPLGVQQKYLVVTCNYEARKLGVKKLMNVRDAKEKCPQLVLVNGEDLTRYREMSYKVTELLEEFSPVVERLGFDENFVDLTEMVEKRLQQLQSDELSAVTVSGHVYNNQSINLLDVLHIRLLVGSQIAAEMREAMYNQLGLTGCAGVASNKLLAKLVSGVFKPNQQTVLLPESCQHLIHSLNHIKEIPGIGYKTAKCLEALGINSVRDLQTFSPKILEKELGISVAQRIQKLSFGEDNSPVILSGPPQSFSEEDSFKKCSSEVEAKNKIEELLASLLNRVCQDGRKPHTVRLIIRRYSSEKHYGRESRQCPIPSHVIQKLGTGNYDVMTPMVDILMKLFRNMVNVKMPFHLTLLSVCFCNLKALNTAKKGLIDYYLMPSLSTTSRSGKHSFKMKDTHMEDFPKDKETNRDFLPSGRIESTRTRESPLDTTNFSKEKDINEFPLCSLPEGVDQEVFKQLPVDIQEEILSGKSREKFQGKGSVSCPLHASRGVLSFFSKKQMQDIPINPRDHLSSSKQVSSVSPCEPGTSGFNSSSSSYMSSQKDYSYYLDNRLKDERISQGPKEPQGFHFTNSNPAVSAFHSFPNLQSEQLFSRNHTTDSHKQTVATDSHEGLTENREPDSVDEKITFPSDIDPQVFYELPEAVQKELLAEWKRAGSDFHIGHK

Row | Compound | activity, negative = inhibition | Potency
1 | COc1ccc(C2CC(O)(c3ccccc3)Oc3cc(C)cc(C)c32)cc1 (stereo not drawn) | -9.41% (inactive) | 
2 | Cc1c(NC(=O)C(C)(C)C)cccc1-c1nc2ccccc2s1 | 11.4% (inactive) | 
3 | CCc1cc(=O)oc2c(C)c(OCC(=O)NCCN3CCOCC3)ccc12 |  | 79.4 µM (active)
4 | C1=C(N2CCOCC2)/C(=C/c2nc3ccccc3[nH]2)CC1 |  | 14.1 µM (active)
5 | COc1ccc2c(c1)C=C(C(=O)NCc1cc(Br)ccc1OC)CO2 | 24.9% (inactive) | 
6 | O=C(Nc1ccccc1Cl)/C(Cl)=C(\Cl)S(=O)c1ccccc1 (stereo not drawn) |  | 12.6 µM (active)
7 | CC(CNC(=O)c1ccc(N)cc1)NC(=O)c1ccc(N)cc1 (stereo not drawn) | 34.8% (inactive) | 
8 | COc1ccc(C(CCN2CCOCC2)c2c(OC)cc(OC)c3c2OC(=O)CC3c2ccc(OC)cc2)cc1 (stereo not drawn) | -4.09% (inactive) | 
9 | Cc1ccc2onc(CC(=O)N3CCN(c4ccc(Cl)cc4)CC3)c2c1 | 9.13% (inactive) | 
10 | O=C(CCSCc1ccccc1F)N1CCN(c2ccc(Cl)cc2)CC1 | 5.1% (inactive) | 
11 | O=C(CCc1n[nH]c(=O)[nH]c1=O)N/N=C/c1ccc(Br)o1 | 5.97% (inactive) | 
12 | CCC(=O)N1CCc2cc(Br)cc(S(=O)(=O)CCC(=O)NCCc3ccc(OC)c(OC)c3)c21 | 14.3% (inactive) | 
13 | COC(=O)c1ccc(NC(=O)CCc2c(C)nn(-c3ccc(N4CCCC4)nn3)c2C)cc1 | 3.11% (inactive) | 
14 | COc1ccc(C)cc1NC(=O)CCc1c(C)nn(-c2ccc(N3CCOCC3)nn2)c1C | 2.12% (inactive) | 
15 | O=C1C2C3C=CC(C4CC34)C2C(=O)N1/N=C/c1ccc(-c2ccccc2[N+](=O)[O-])o1 (stereo not drawn) | -5.9% (inactive) | 
16 | CCn1cc(C(=O)NCc2ccc(C)cc2)c(=O)c2cc(S(=O)(=O)N3CCc4ccccc4C3)ccc21 | 6.69% (inactive) | 
17 | CC(C)CNC(=O)COC(=O)/C=C/c1ccco1 | -29.3% (inactive) | 
18 | Cc1cccc2cc(CN(Cc3cccs3)C(=S)NCc3ccco3)c(=O)[nH]c12 | 10.6% (inactive) | 
19 | COc1ccc(NS(=O)(=O)c2cc3c4c(c2)CC(=O)N4CCC3)cc1Cl | -8.67% (inactive) | 
20 | CCOc1ccc(NC(=O)c2ncoc2-c2ccco2)cc1 | 2.03% (inactive) | 
21 | O=C(N/N=C/c1ccco1)c1ccc(C(=O)N/N=C/c2ccco2)o1 |  | 50.1 µM (active)

Row | Compound | activity, negative = inhibition | Potency
22 | CCc1ccc(NC(=O)Cn2nnc(C(=O)NCc3ccc4c(c3)OCO4)c2N)cc1 | -19.8% (inactive) | 
23 | CCc1ccc(NC(=O)CN2C(=O)CCSc3ccc(S(=O)(=O)N4CCCC4)cc32)cc1 | 8.35% (inactive) | 
24 | COc1cc(OC)cc(C(=O)Nc2ccc3nc(Nc4cccc(C(F)(F)F)c4)cc(C)c3c2)c1 | 13.8% (inactive) | 
25 | CCOc1ccccc1NC(=O)CCn1cnnn1 | 12.4% (inactive) | 
26 | COc1cc2nc(C#Cc3nc4cc(OC)c(OC)cc4[nH]3)[nH]c2cc1OC | 36.6% (inactive) | 
27 | CCOc1ccccc1NC(=O)Cn1nnc(C(=O)Nc2ccc(C)c(C)c2)c1N | -19.8% (inactive) | 
28 | Cc1nc2ccc(S(=O)(=O)NC(C(=O)NCc3ccccc3Cl)C(C)C)cc2s1 (stereo not drawn) | 66.7% (inactive) | 
29 | COc1ccc(CCNC(=O)c2c3c(nc4ccccc24)C(=O)N(C2CCCCC2)C3)cc1OC | 8.03% (inactive) | 
30 | COc1ccccc1/C=C/C(=O)OCC(=O)NC1CCCCCC1 | 36.9% (inactive) | 
31 | COc1ccc(Cl)cc1C(=O)NNC(=S)NC(=O)/C=C/c1ccco1 | 16.2% (inactive) | 
32 | CCN(CC)/[N+]([O-])=N/OCOC(=O)Cc1c(C)n(C(=O)c2ccc(Cl)cc2)c2ccc(OC)cc12 | 7.56% (inactive) | 
33 | COc1ccc(C)cc1NC(=O)C(=O)NCCc1sc(-c2cccc(C)c2)nc1C | 32% (inactive) | 
34 | COC(=O)c1ccccc1NS(=O)(=O)c1ccc2c(c1)CCCN2C(C)=O | -5.29% (inactive) | 
35 | Cc1ccc(C)c(Nc2nnc(-c3ccc(C)c(S(=O)(=O)N4CCCCC4)c3)c3ccccc23)c1 |  | 89.1 µM (active)
36 | Cc1cccc(NC(=O)c2nnn(CC(=O)Nc3ccc(C(C)C)cc3)c2N)c1C | 27.1% (inactive) | 
37 | Cc1ccc(OCC(=O)OCc2cc(=O)n3nc(C4CC4)sc3n2)cc1 |  | 89.1 µM (active)
38 | CC(C)C1N=C2c3ccccc3N=C(SCC(=O)c3ccc(O)c(O)c3)N2C1=O (stereo not drawn) |  | 1.41 µM (active)
39 | COC(=O)c1ccccc1NC(=O)Cn1c(=O)n(-c2cccc(C(F)(F)F)c2)c(=O)c2c(C)c(C)sc21 | -4.45% (inactive) | 
40 | CCOc1cccc2c1N[C@@H](c1ccc(C(=O)O)cc1)[C@H]1CC=C[C@@H]21 |  | 5.62 µM (active)
41 | Cc1cccc(-n2ccnc2SCC(=O)Nc2cccc3ccccc23)c1C | 3.77% (inactive) | 
42 | CCCCCC(=O)Nc1ccc(S(=O)(=O)Nc2ccc(Cl)nn2)cc1 | -8.6% (inactive) | 

Row | Compound | activity, negative = inhibition | Potency
43 | CCOC(=O)N1CCC(C(N)=O)CC1 | 10.7% (inactive) | 
44 | COC(=O)c1ccccc1NC(=O)Cn1c(=O)cc(C)c2c(C)nn(-c3cccc(Cl)c3C)c21 | 34.6% (inactive) | 
45 | COc1ccc(S(=O)(=O)N(CC(=O)NCc2ccco2)c2ccc(F)cc2)cc1 | 95% (inactive) | 
46 | O=C(c1cnn2c1NC(=C1CC1)C=C2C(F)F)N1CCc2ccccc2C1 | 20.7% (inactive) | 
47 | O=C(Cn1ncn2nc(-c3cccs3)cc2c1=O)NCc1cccc(Br)c1 | 8.76% (inactive) | 
48 | CC(=O)c1cc(-c2ccccc2)[nH]c1N1CCCC1 | 5.83% (inactive) | 
49 | Cc1c(CCO)sc[n+]1CC(=O)c1ccc2ccccc2c1 | 5.31% (inactive) | 
50 | O=C(CN1C(=O)c2cccc3cccc(c23)C1=O)N1CCCCC1 | 27.2% (inactive) | 
51 | Cc1nnc(SCC2=C(C(=O)O)N3C(=O)C(NC(=O)Cn4nc(C)c(Cl)c4C)C3SC2)s1 (stereo not drawn) | -26.5% (inactive) | 
52 | NC(=O)C[n+]1cccc(C(N)=O)c1 | 24.1% (inactive) | 
53 | NS(=O)(=O)c1ccc(NS(=O)(=O)/C=C/c2ccccc2)cc1 | 30% (inactive) | 
54 | COc1ccccc1NC(=O)CN1C(=O)c2ccccc2Sc2ccc(C(=O)N3CCCC3)cc21 |  | 79.4 µM (active)
55 | CCc1ccc2nc3sc(C(=O)Nc4nnc(CC)s4)c(N)c3cc2c1 |  | 22.4 µM (active)
56 | Cc1ccc(NC(=O)Cn2nnc3sc4c(c3c2=O)CCC(C)C4)cc1 (stereo not drawn) | 20% (inactive) | 
57 | S=c1[nH]nc(-c2ccco2)n1/N=C/c1ccc(Br)s1 | 7.83% (inactive) | 
58 | O=C(Nc1ccc2oc(-c3ccc(O)c(Br)c3)nc2c1)c1cc2ccccc2o1 | 25% (inactive) | 
59 | C[N+]1(CC(=O)c2cccs2)CCOCC1 | 14.8% (inactive) | 
60 | O=C1NN(c2ccccc2)C(=O)/C1=C/c1ccc(-c2cccc(C(=O)O)c2)o1 |  | 8.91 µM (active)
61 | Cc1cc(/C=N/Nc2ccc([N+](=O)[O-])cn2)c(C)n1-c1cccc(C(=O)O)c1 |  | 28.2 µM (active)
62 | CN(C)c1ccc(/C=c2\[nH]c(=O)/c(=C/c3ccc(N(C)C)cc3)[nH]c2=O)cc1 | 13.7% (inactive) | 
63 | CCN1CCN(C(c2ccc(C)cc2)c2c(O)cc(C)n(Cc3ccco3)c2=O)CC1 (stereo not drawn) | 24.1% (inactive) | 
